Reference: PubChem BioAssay (NCI)
The panel holds about 83,000 compounds, 20% with a hit somewhere; the sample as a whole holds those more often.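 Results are percent growth after 48 hours of single-concentration exposure. 100 means growth as in untreated cells, lower positive values show inhibition; negative values down to -100 show cell death.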 Unmarked numbers belong to inactive results. Active and inactive are the calls of the source. The calls were made as follows: active = growth percent below 10; inactive = the rest.

What was measured:
Test in all cases: NCI-60 one-dose screen, 48 h (100 = growth as untreated, 0 = no growth, -100 = all killed)
Settings in all cases: 10 µM unless noted
SR leukemia = test system: SR leukemia
RPMI-8226 leukemia = test system: RPMI-8226 leukemia
OVCAR-8 ovarian = test system: OVCAR-8 ovarian
OVCAR-5 ovarian = test system: OVCAR-5 ovarian
OVCAR-4 ovarian = test system: OVCAR-4 ovarian
SK-OV-3 ovarian = test system: SK-OV-3 ovarian
IGROV1 ovarian = test system: IGROV1 ovarian
OVCAR-3 ovarian = test system: OVCAR-3 ovarian
HS 578T breast = test system: HS 578T breast
NCI/ADR-RES ovarian = test system: NCI/ADR-RES ovarian
T-47D breast = test system: T-47D breast
BT-549 breast = test system: BT-549 breast
MDA-MB-435 melanoma = test system: MDA-MB-435 melanoma
SW-620 colon = test system: SW-620 colon
MCF7 breast = test system: MCF7 breast
HCT-116 colon = test system: HCT-116 colon
HCC-2998 colon = test system: HCC-2998 colon
KM12 colon = test system: KM12 colon

Row | SMILES | growth (SR leukemia) | growth (RPMI-8226 leukemia) | growth (OVCAR-8 ovarian) | growth (OVCAR-5 ovarian) | growth (OVCAR-4 ovarian) | growth (SK-OV-3 ovarian) | growth (IGROV1 ovarian) | growth (OVCAR-3 ovarian) | growth (HS 578T breast) | growth (NCI/ADR-RES ovarian) | growth (T-47D breast) | growth (BT-549 breast) | growth (MDA-MB-435 melanoma) | growth (SW-620 colon) | growth (MCF7 breast) | growth (HCT-116 colon) | growth (HCC-2998 colon) | growth (KM12 colon)
1 | O=C1Nc2cc(-c3ccc(NC(=O)c4ccccc4)cc3)ccc2/C1=C/c1ccc[nH]1 | 29.7% | 101% | 101% | 110% | 70% | 110% | 95.3% | 93.9% | 115% | 90.1% | 35.7% | 89.1% | 99.5% | 105% | 8.35% (active) | 99.1% | 99.8% | 68.7%
2 | O=C(Nc1ccccc1C(=O)N/N=C(\c1ccccc1)c1ccccn1)c1ccc(F)cc1 | 14.4% | 29.1% | 17.1% | 41.7% | -5.03% (active) | 2.2% (active) | 22.8% | 18.1% | 59.9% | 9.79% (active) | 12.7% | 16.1% | 29.5% | 30.2% | 12.7% | 17% | 32.5% | 26.6%
3 | CCCOC(=O)N[C@H]1CCc2c(Cl)c(OC)c(OC)c(OC)c2-c2ccc(SC)c(=O)cc21 | 4.56% (active) | -2.97% (active) | 21.6% | 44.7% | 36.3% | 38.3% | 11.7% | -24.7% (active) | 9.75% (active) | 13.6% | 45.9% | 1.4% (active) | -26.9% (active) | 20.2% | 14.7% | 0.896% (active) | 22.6% | -6.7% (active)
4 | NC1[C@H](c2c[nH]c3ccccc23)c2c([nH]c3ccccc23)[C@H]1c1c[nH]c2ccccc12 (stereo partly specified) | 81.7% | 77.7% | 99.8% | 92.7% | 86.6% | 115% | 63.9% | 78.2% | 83.8% | 81.7% | 94.9% | 105% | 100% | 96.3% | 90.8% | 74.2% | 97.3% | 91%
5 | CCCCCCOc1ccc(/C=N/Nc2cc(C)nc3ccc(Cl)cc23)cc1 | -7.39% (active) | -35.3% (active) | -36.4% (active) | 26.5% | -58.1% (active) | 90.2% | -79% (active) | -97% (active) | 28.5% | -27.8% (active) | 34.5% | 109% | -75.9% (active) | -83.3% (active) | -66.6% (active) | -58.9% (active) | -81.9% (active) | -68.2% (active)
6 | O=S(=O)(Nc1ccc(-n2cnc3cc(-c4ccc(O)cc4)ccc32)cc1)c1ccccc1 | 78% | 69.1% | 84.4% | 111% | 74.1% | 127% | 91.4% | 95.8% | 97.3% | 91.9% | 9.89% (active) | 94.3% | 98.5% | 109% | 87.9% | 90.3% | 115% | 54.6%
7 | O=C(Cn1c[n+](CC(=O)c2ccc([N+](=O)[O-])cc2)c2ccccc21)Nc1cccc2cccnc12 | 61.8% | 10.2% | 93.2% | 93.9% | 20.4% | 109% | 71.1% | 38.6% | 74.6% | 102% | 33.9% | 35.9% | 60% | 54.8% | 31.4% | 37.2% | 50.4% | 78.4%
8 | CN(C)c1ccc(Nc2c3ccccc3nc3cc(NC(=O)CCN4CCCC4)ccc23)cc1 | -19.3% (active) | -35.5% (active) | 4.51% (active) | 11.5% | -17.9% (active) | 16.6% | 1.29% (active) | -38.6% (active) | 19.8% | 58.3% | 12.1% | 23.6% | -94.4% (active) | -33.3% (active) | -21.8% (active) | -56.2% (active) | -83.3% (active) | -34.8% (active)
9 | COc1cc(CC(=O)c2ccc(O)c(OC)c2)ccc1O | 90.1% | 97.9% | 97.9% | 97.9% | 103% | 99.7% | 111% | 105% | 98.5% | 100% | 89.6% | 110% | 112% | 102% | 96.9% | 100% | 103% | 103%
10 | COc1ccc(C(C)=O)c(OC)c1 | 119% | 100% | 109% | 90.2% | 103% | 105% | 127% | 117% | 113% | 108% | 108% | 106% | 119% | 106% | 92% | 103% | 105% | 110%
11 | CC1(C)c2[nH]c3ccccc3c2C[C@]2(C)[C@H]3C(=O)C=C4[C@@H]5C[C@@](C)(C(N)=O)CC[C@]5(C)CC[C@@]4(C)[C@]3(C)CC[C@@H]12 | 45.8% | 42.3% | 75.1% | 93.3% | 54.4% | 71.3% | 84.4% | 69.9% | 71.4% | 71.2% | 20.3% | 70.7% | 83.6% | 79.4% | 35.3% | 46.3% | 79.2% | 67.5%
12 | CCCCCC(=O)Oc1ccc(/C(=C(\C)c2ccccc2)c2ccc(OCCN3CCCCC3)cc2)cc1 | 30.5% | 64.8% | 89.2% | 88.3% | 82.9% | 80.7% | 90.4% | 90.5% | 75.6% | 76.3% | 37.3% | 78.4% | 85.9% | 87.9% | 27.7% | 56.6% | 79.1% | 71.6%
13 | Cn1c2ccccc2c2c3c(c4c5ccccc5n(C)c4c21)C(=O)OC3 | 83.9% | 89.9% | 98.6% | 95.9% | 96.9% | 100% | 78% | 102% | 97.4% | 95.5% | 95.2% | 97.2% | 103% | 88% | 92.1% | 93.8% | 99.7% | 97.2%
14 | COc1cc(NCCCCCNC(C)(C)C)c2ncccc2c1 | 113% | 7.94% (active) | 102% | 110% | 22.6% | 97% | 37.2% | 81.2% | 88.3% | 85.4% | 19.9% | 109% | 94.6% | 96.7% | -54.4% (active) | 101% | 97.5% | 95.4%
15 | CN(C)c1ccc(C2C(C#N)=C(/N=C/c3ccccc3)Oc3c2ccc2ccccc32)cc1 (stereo unspecified) | 17.7% | 70.6% | 89.6% | 99.5% | 97.4% | 66.8% | 49.8% | 43.7% | 66.7% | 54.4% | 83.1% | 69.6% | 4.53% (active) | 41% | 54.3% | 56.5% | 104% | 58.8%
16 | NC(=O)Nc1ccc(-n2cnc3cc(-c4ccc(O)cc4)ccc32)cc1 | 88.1% | 91.5% | 97.4% | 97.5% | 89% | 137% | 108% | 108% | 109% | 103% | 59.7% | 88.2% | 96.8% | 114% | 93.7% | 91.8% | 110% | 21.8%
17 | C=C1C(=O)O[C@H]2[C@H]1CC/C(CNC(=O)/C=C/c1ccccc1)=C\CC[C@@]1(C)O[C@@H]21 | 6.13% (active) | -10.5% (active) | 5.85% (active) | -21.6% (active) | 38.5% | 109% | -16.9% (active) | -85.1% (active) | 28.6% | 69.1% | -12.1% (active) | -56.8% (active) | -8.54% (active) | -68.4% (active) | -22.2% (active) | -58.9% (active) | -7.49% (active) | 76.5%
